Reference: PubChem BioAssay (Tox21)
Inconclusive results are not listed. A number with no mark means an inactive call. Active and inactive are the calls of the source. The call rests on the fitted dose curve; in most records, active means well fitted activation curve with a large enough effect in the repeat runs; inconclusive means weak or mixed curves; inactive means no such curve, though single readings can be large or run the other way.

Molecular target: Nuclear receptor subfamily 1 group I member 2 (Homo sapiens) (UniProt O75469)
Test: Human pregnane X receptor (PXR) small molecule agonists, qHTS assay (AID 1346982); further: nearly all actives have a fitted effect of over 35% in size
Details: PXR-Luc HepG2, CYP3A4 luciferase reporter, 24 h; series mostly up to 92.4 µM; activation: at the top concentration
Text: National Center for Advancing Translational Sciences [NCATS]
NIH Chemical Genomics Center [NCGC]
U.S. Environmental Protection Agency [EPA]
National Institutes of Environmental Health Sciences [NIEHS]
National Toxicology Program [NTP]
The human pregnane X receptor (hPXR) regulates the expression of several drug metabolizing enzymes and induction of these proteins is a major mechanism for developing drug resistance in cancer. One such key enzyme catalyzing the drug metabolism is cytochrome P450 3A4 (CYP3A4). Changes in CYP3A4 expression affect drug metabolism, thereby reducing the therapeutic efficacy and altering toxicological response to a drug and which finally causes adverse drug interaction. To screen Tox21 libraries for compounds that activate hPXR-mediated CYP3A4 gene expression, PXR-Luc HepG2 cells were used.
PXR-Luc HepG2 cells were dispensed at 2,000 per well in 5uL of assay medium containing 5% charcoal-stripped FBS into white solid bottom 1536-well plates (Corning Life Sciences, Corning, NY) using a Multidrop Combi (Thermo Scientific, Waltham, MA) dispenser. The assay plates were incubated at 37 C and 5% CO2 for 5hr, and then 23nL of compounds dissolved in DMSO and positive control were transferred using a Pintool station (Wako, San Diego, CA). The assay plates were incubated at 37C and 5% CO2 for 24hr. For luciferase read, 4uL of ONE-Glo reagent (Promega Corporation, Madison, WI) was added to each well of the assay plates using Flying Reagent Dispenser (FRD, Aurora Discovery, San Diego, CA) and incubated the assay plates at room temperature for 30min. The luminescence signal was quantified using a ViewLux plate reader (Perkin Elmer, Shelton, CT).
On the % scale 0 is the no-effect control and ±100 the full control effect; potency means the concentration at half of the fitted maximal effect.

Sequence of Nuclear receptor subfamily 1 group I member 2 (Homo sapiens) (O75469 whole entry, looked up): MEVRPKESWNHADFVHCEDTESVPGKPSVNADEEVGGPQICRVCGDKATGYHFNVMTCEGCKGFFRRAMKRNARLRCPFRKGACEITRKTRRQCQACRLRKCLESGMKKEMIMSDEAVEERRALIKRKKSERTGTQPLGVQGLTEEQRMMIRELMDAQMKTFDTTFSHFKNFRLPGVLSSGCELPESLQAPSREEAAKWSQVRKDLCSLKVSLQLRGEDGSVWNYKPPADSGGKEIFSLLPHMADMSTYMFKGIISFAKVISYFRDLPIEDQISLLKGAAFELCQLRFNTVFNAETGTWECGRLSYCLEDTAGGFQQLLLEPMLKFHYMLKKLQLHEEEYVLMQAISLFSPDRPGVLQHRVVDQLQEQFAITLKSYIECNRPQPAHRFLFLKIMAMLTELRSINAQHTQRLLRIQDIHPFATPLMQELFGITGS

| Compound | activation | Potency |
| --- | --- | --- |
| CC(=O)OC(C)OC(C)=O | -3.02% |  |
| NC(=O)Cc1cccc(C(=O)c2ccccc2)c1N | 0.889% [at 42.5 µM] |  |
| CS(=O)(=O)c1ccc([C@@H](O)[C@@H](CF)NC(=O)C(Cl)Cl)cc1 | -3.79% [at 42.5 µM] |  |
| CCCCCOc1ccc(C2SC(=O)NC2=O)cc1OCC (stereo not given) |  | 29.8 µM (active) |
| O=c1oc2c(O)c(O)cc3c(=O)oc4c(O)c(O)cc1c4c23 | -29.4% [at 19 µM] |  |
| C[C@@H](N)C(=O)O | -0.134% [at 42.5 µM] |  |
| NCCCN1CCN(CCCN)CC1 | 1.88% |  |
| O=C1CCCc2ccccc21 |  | 39 µM (active) |
| O=C1C=CC(=O)O1 | 21.4% |  |
| OCCN1CCN(CCO)CC1 | 6.05% |  |
| CCc1cc2cc(OC)c(OC)cc2c(Cc2ccccc2)n1 |  | 13.3 µM (active) |
| O=S(=O)(O)C(F)(F)F | 20.9% |  |
| CN(C)C(=O)NC1(c2ccccc2)CCN(CCC[C@]2(c3ccc(Cl)c(Cl)c3)CCCN(C(=O)c3ccccc3)C2)CC1 | -0.297% [at 19 µM] |  |
| CCOC(=O)[C@H](CCc1ccccc1)N[C@@H](C)C(=O)N1Cc2cc(OC)c(OC)cc2C[C@H]1C(=O)O | 11.1% [at 42.5 µM] |  |
| C[C@@H]1CN(c2c(F)c(N)c3c(=O)c(C(=O)O)cn(C4CC4)c3c2F)C[C@H](C)N1 | -7.57% [at 19 µM] |  |
| CCOC(=O)NCCC[Si](OCC)(OCC)OCC | 5.93% |  |
| N#Cc1ccc(C(c2ccc(C#N)cc2)n2cncn2)cc1 | 10.1% [at 42.5 µM] |  |
| CC(C)C(=O)OC/C=C/c1ccccc1 | 3.27% |  |
| CCCC(CCC)(C(=O)OCC)C(=O)OCC | -1.8% [at 42.5 µM] |  |
| Cc1ccc(C(C)C)cc1O | 13.1% |  |

| Compound | activation | Potency |
| --- | --- | --- |
| CCOC(=O)CS | 5.47% |  |
| CN(CCCN1c2ccccc2CCc2ccccc21)CC(=O)c1ccc(Cl)cc1 |  | 18.8 µM (active) |
| CCCCc1ccc2nc(NC(=O)OC)[nH]c2c1 |  | 2.98 µM (active) |
| CCN(CC)CCNC(=O)COc1ccc(Cl)cc1 | -5.08% [at 42.5 µM] |  |
| CC(C)(C)c1cccc(O)c1 | 19% |  |
| Cc1ccsc1C(=CCCN1CCC[C@@H](C(=O)O)C1)c1sccc1C | 6.1% [at 42.5 µM] |  |
| CCCCCCOc1ccc(N)cc1 |  | 48.6 µM (active) |
| CCC(=O)Nc1ccc(O)cc1 | -4.52% [at 42.5 µM] |  |
| C=CC1CO1 (stereo not given) | -4.7% |  |
| OC[C@H]1O[C@@H](O[C@H]2[C@H](O)[C@@H](O)[C@H](O)O[C@@H]2CO)[C@H](O)[C@@H](O)[C@H]1O | 2.85% |  |
| CC(C)O | 0.91% |  |
| CC(C)=CCCC(C)CCOC=O (stereo not given) | -10% |  |
| CCCc1c2oc(C(=O)O)cc(=O)c2cc2c(=O)cc(C(=O)O)n(CC)c12 | 0.482% [at 42.5 µM] |  |
| C=CCCCCCCCCO | -1.73% |  |
| CC[C@H]1CC[C@H](NCc2cc3c(cc2OC)[C@H]2C[C@H]2C(=O)N3C)[C@H](c2ccccc2)N1 |  | 17.2 µM (active) |
| Cc1ncc(CO)c(CN)c1O | -5.49% [at 42.5 µM] |  |
| CCN(CC)CCOc1ccc(Cc2ccccc2)cc1 |  | 23.7 µM (active) |
| CN1CCN(C2=Nc3ccccc3Oc3ccc(Cl)cc32)CC1 |  | 23.7 µM (active) |
| O=C1CCCCC1C1CCCCC1 (stereo not given) | -1.26% |  |
| CO[C@@]1(NC(=O)CSCC#N)C(=O)N2C(C(=O)O)=C(CSc3nnnn3C)CS[C@@H]21 | -2.45% [at 42.5 µM] |  |
